Assay results reported in PubChem BioAssay (NCI).
This is part of a sample that, as a whole, favours compounds with a hit. Of some 83,000 tested, about 20% had one in any assay.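 Plates (96-well) were seeded with cells, treated with compound at one concentration, and incubated for 48 hours before percent growth was determined.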 Calls of active or inactive are those of the source. How the source made its calls: active means growth percent below 10; inactive means the rest.

tested on: OVCAR-3 ovarian; experiment: NCI-60 one-dose screen, 48 h (100 = growth as untreated, 0 = no growth, -100 = all killed); conditions: 10 µM unless noted

| Structure (SMILES) | growth |
| --- | --- |
| O=C(Nc1cccnc1Nc1ccc(Cl)cc1)c1cn(Cc2cccc(Oc3ccccc3)c2)nn1 | 30.7% (inactive) |
| C1CCC(N2CN3c4nonc4N4CN(C5CCCCC5)CN5c6nonc6N(C2)C3C45)CC1 (centres undefined) | 101% (inactive) |
| N#Cc1c(-c2ccc(Br)cc2)nc2c(N=Nc3ccc(S(N)(=O)=O)cc3)c(N)nn2c1N | 55.3% (inactive) |
| COc1cc(/C=C/C(=O)c2cc(OC)c(OC)c(OC)c2)ccc1Oc1nc2c(c(=O)n(C)c(=O)n2C)n1C | -48.4% (active) |
| CC1(/C=C/c2ccc(-c3ccccc3)cc2)CCn2cnc3ncnc(c32)N1O (centres undefined) | 37.2% (inactive) |
| CCCc1cc(=O)oc2c(C(=O)CC(C)C)c(O)c(CC=C(C)C)c(O)c12 | 13.6% (inactive) |
| CS(=O)(=O)Nc1cc(-c2ccc3ncnc(Nc4ccc(OCc5ccccn5)c(Cl)c4)c3c2)cnc1Cl | -19% (active) |
| CCN1CCN(CCNc2nccc(-c3c(-c4ccc(F)c(O)c4)nc4occn34)n2)S1(=O)=O | 39.4% (inactive) |
| COc1ccc(C2[C@@H](Cl)C(=O)N2c2cc(OC)c(OC)c(OC)c2)cc1Cl (some centres undefined) | -2.62% (active) |
| CN1CCN(Cc2ccc(NC(=O)c3cncc(C#Cc4cnc(N)cc4C#N)c3)cc2C(F)(F)F)CC1 | 28.4% (inactive) |
| CN(C)c1ccc([C@@H](C(=O)Nc2cccc([N+](=O)[O-])c2)N(C(=O)c2cc3ccccc3[nH]2)c2cccc([N+](=O)[O-])c2)cc1 | 111% (inactive) |
| c1cc(OCCN2CCCCC2)ccc1CNc1ccc2nc(CCC3CCCCC3)[nH]c2c1 | 48.4% (inactive) |
| Cc1[nH]n(-c2cccc(Cl)c2)c(=O)c1/C=C1\C=c2ccccc2=CC1=O | 63.2% (inactive) |
| CC(C)(C)OC(=O)CN1CCc2c(sc3ncnc(N4CCN(c5ccc(F)cc5)CC4)c23)C1 | 90.5% (inactive) |
| Cc1ccc2c(c1)sc1nc(-c3c[nH]c4ccccc34)c(Nc3ccccc3)n12 | 99.2% (inactive) |
| Cn1c(C#N)ccc1-c1ccc(F)c(NC(=O)c2ccc(F)cc2)c1 | 77% (inactive) |
| CCOC(=O)C1=C(CC(O)c2ccc(OC)cc2OC)NC(=O)NC1c1ccccc1 (centres undefined) | 109% (inactive) |
| CCSc1ccnc(N)n1 | 97.3% (inactive) |
| Cc1ccc(S(=O)(=O)c2nc(-c3ccccc3)oc2SCC(N)=O)cc1 | 94.9% (inactive) |
| CN(C)c1ccc(/C=N\NC(=O)c2ccc3nc(-c4ccc(Cl)cc4)[nH]c3c2)cc1 | 70.7% (inactive) |

| Structure (SMILES) | growth |
| --- | --- |
| CCOC(=O)C1=C(c2ccccc2)N=C2N(c3ccccc3)N=C(C(C)=O)N2C1c1ccc(F)cc1 (centres undefined) | 105% (inactive) |
| CN(C)Cc1ccc(NC(=O)c2cncc(C#Cc3cnc(N)c4ncccc34)c2)cc1C(F)(F)F | 102% (inactive) |
| CCN(CC)CCn1c2ccc(OC)cc2c2sc3cc(O)ccc3c(=O)c21 | 38.3% (inactive) |
| Cc1cc(=O)oc2cc(Oc3nc(Br)cn4c(Br)cnc34)ccc12 | 56.7% (inactive) |
| Nc1[nH]nc2nc(-c3ccccc3)n3c4ccccc4nc3c12 | 106% (inactive) |
| O=[N+]([O-])c1ccccc1Sc1ccccc1[N+](=O)[O-] | 92.4% (inactive) |
| CC1(C)N=C(N)N=C(N)N1c1ccc(S(=O)(=O)Nc2nccs2)cc1 | 107% (inactive) |
| c1ccc(-c2ccc3c(c2)C2(CCNCC2)CN3)cc1 | 86.2% (inactive) |
| CCOC(=O)/C=C1\S/C(=N\Nc2cc(=O)[nH]c3ccc(Br)cc23)N(c2ccccc2)C1=O | -17% (active) |
| COc1ccc(C2CC(n3ccnc3)c3cc(OC)c(OC)c(OC)c32)cc1O (centres undefined) | 57.1% (inactive) |
| COC(=O)c1c2c(c[n+]([O-])c1C)C(=O)C=C(NCc1ccccc1)C2=O | -68.7% (active) |
| COc1ccc2c(c1)c(-c1nc(-c3ccc4ccccc4c3)cs1)cn2C | 96.2% (inactive) |
| Cc1ccc2c(c1)nc(C)n2-c1ncnc2c1CC(C)c1cc(O)ccc1N2C (centres undefined) | 14.6% (inactive) |
| Cc1cc(N2CCN(CC(=O)Nc3ccc4c(ccn4Cc4ccccc4)c3)CC2)nc(N2CCOCC2)n1 | 89.3% (inactive) |
| COCCn1cc(-c2csc(-c3c[nH]c4ccc(F)cc34)n2)c2cccnc21 | 15.2% (inactive) |
| Cc1ccc(C(=O)c2ccc(CC(=O)N/N=C/c3cccc(O)c3O)n2C)cc1 | 23.5% (inactive) |
| CC[C@@H](C(=O)[C@@H](C)[C@@H](O)[C@H](C)[C@@H]1O[C@@H]([C@@H](CC)C(=O)ONC(=O)c2ccccc2O)CC[C@@H]1C)C1O[C@]2(C=CC(=O)[C@]3(CC[C@@](C)([C@H]4CC[C@](O)(CC)[C@H](C)O4)O3)O2)[C@H](C)C[C@@H]1C (some centres undefined) | 5.93% (active) |
| COc1cc(-c2nccc3[nH]c(-c4cccc5[nH]ccc45)nc23)cc(OC)c1OC | 16.7% (inactive) |
| CC(C)Cc1nc(Nc2ccccc2)[nH]c(=O)c1C#N | 30.8% (inactive) |
